Reference: PubChem BioAssay (NCATS)
Inconclusive results are not listed. Active and inactive are the calls of the source. Calls follow the shape of the dose curve; as a rule, active = well fitted curve in the direction sought with a large enough effect; inconclusive = small, poorly fitted or top-dose-only effect, or another doubt; inactive = no such curve, though single readings can be large; an effect the other way counts as inactive or inconclusive.

Experiments:
CRL-7250 = normal cell line; assay: Cytotoxic Profiling of Annotated Libraries Using Quantitative High-Throughput Screening (AID 1296008); details: Five cell lines viability, CellTiter-Glo ATP luminescence, 48-72 h; max response: active compounds read low; also: nearly all actives have a fitted effect of over 60% in size; as to max response: % is scaled to controls: 0 for no effect and ±100 for the full control effect
Summary of the method: (§1)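 Cytotoxicity was measured as CellTiter-Glo ATP luminescence, read after 10 min at room temperature. Compound treatment of the cells lasted 48 or 72 hr at 37 degrees Celsius in a qHTS format.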

HEK293 = assay: as above; details: Five cell lines viability, CellTiter-Glo ATP luminescence, 48-72 h; max response: active compounds read low
Summary of the method: as §1

HaCat [1] = assay: as above; details: Five cell lines viability, CellTiter-Glo ATP luminescence, 48-72 h; max response: active compounds read low
Summary of the method: as §1

KB-3-1 = assay: as above; details: Five cell lines viability, CellTiter-Glo ATP luminescence, 48-72 h; max response: active compounds read low
Summary of the method: as §1

NIH3T3 = assay: as above; details: Five cell lines viability, CellTiter-Glo ATP luminescence, 48-72 h; max response: active compounds read low
Summary of the method: as §1

HACAT [2] = assay: qHTS assay to identify novel small-molecules to repurpose for Merkel cell carcinoma treatment (AID 1296009); details: MCC and control cell lines, CellTiter-Glo viability, 72 h; at 44.8 µM (top of the series) unless noted; also: nearly all actives have a fitted effect of over 60% in size
Summary of the method: (§2)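 Cell viability measured by CellTiter-Glo following 72 hr compound treatment at 37 degree celsius, with NPC and MIPE libraries tested in 8- and 11-point concentration series.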

HEK293T = assay: as above; details: MCC and control cell lines, CellTiter-Glo viability, 72 h; series mostly up to 44.8 µM
Summary of the method: as §2

C33A = assay: Primary qHTS to identify gynecologic anti-cancer compounds using libraries of approved drugs and bioactive compounds (AID 1345084); details: Gynecologic cancer cell panel viability, ATPlite luminescence, 48 h; series mostly up to 57.5 µM; also: % is scaled to controls: 0 for no effect and ±100 for the full control effect; nearly all actives have a fitted effect of over 55% in size
Summary of the method: (§3)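 Cells, 1,000 per well, were allowed to settle for 16 h at 37 C before compound addition. Five concentrations were tested for 48 h, and viability was read by ATPlite luminescence after 15 min at room temperature.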

CAOV3 = assay: as above; details: Gynecologic cancer cell panel viability, ATPlite luminescence, 48 h; series mostly up to 57.5 µM
Summary of the method: as §3

CASKI = assay: as above; details: Gynecologic cancer cell panel viability, ATPlite luminescence, 48 h; series mostly up to 57.5 µM
Summary of the method: as §3

Es-2 = assay: as above; details: Gynecologic cancer cell panel viability, ATPlite luminescence, 48 h; series mostly up to 57.5 µM
Summary of the method: as §3

HeLa = assay: as above; details: Gynecologic cancer cell panel viability, ATPlite luminescence, 48 h; series mostly up to 57.5 µM
Summary of the method: as §3

CC1CCC2C(C(=O)O)=CC3C(O)C(C)(C)CC123 (stereo unspecified)
inactive: max response (CRL-7250) -11.2% | outcome (HEK293) | outcome (HaCat [1]) | outcome (KB-3-1) | max response (NIH3T3) -3.55% | outcome (HACAT [2]) | Potency (HEK293T) | Potency (C33A) | Potency (CAOV3) | Potency (CASKI) | Potency (Es-2) | Potency (HeLa)

CC1OC(O[C@H]2[C@@H](O)C[C@@]3(C)C([C@H](O)C[C@]4(C)C3CC=C3C5CC(C)(C)CC[C@]5(C(=O)OC5OC(CO)C(O)C(O)C5OC5OCC(OC6OCC(OC7OCC(O)C(O)C7O)C(O)C6O)C(OC6OCC(O)(CO)C6O)C5O)CC[C@]34C)[C@]2(C)CO)C(O)C(O)C1O (stereo partly specified)
inactive: outcome (CRL-7250) | outcome (HEK293) | outcome (HaCat [1]) | max response (KB-3-1) 0.161% | outcome (NIH3T3) | outcome (HACAT [2]) inactive [at 9.27 µM] | outcome (HEK293T) inactive [at 9.27 µM] | activity change, negative = cytotoxicity (C33A) 4.56% [at 6.55 µM] | activity change, negative = cytotoxicity (CAOV3) -2.76% [at 6.55 µM] | activity change, negative = cytotoxicity (CASKI) 1.71% [at 6.55 µM] | activity change, negative = cytotoxicity (Es-2) -1.65% [at 6.55 µM] | activity change, negative = cytotoxicity (HeLa) 2.57% [at 6.55 µM]

Clc1ccc(CN[C@H]2CCN(c3ncc(Br)cn3)C2)c(Cl)c1
inactive: max response (CRL-7250) -7.31% | outcome (HEK293) | outcome (HaCat [1]) | max response (KB-3-1) -14.8% | max response (NIH3T3) 4.57% | outcome (HACAT [2]) | Potency (HEK293T) | Potency (C33A) | Potency (CAOV3) | Potency (CASKI) | Potency (Es-2) | Potency (HeLa)

C[C@@H]1O[C@@H](O[C@H]2[C@H](O)[C@@H](C(=O)O)O[C@@H](O[C@H]3CC[C@@]4(C)C(CC[C@]5(C)C4CC=C4C6CC(C)(C)CC[C@]6(C(=O)O)CC[C@]45C)C3(C)C)[C@@H]2O[C@@H]2O[C@H](CO)[C@@H](O)[C@H](O)[C@H]2O)[C@H](O)[C@H](O)[C@H]1O (stereo partly specified)
inactive: outcome (CRL-7250) | outcome (HEK293) | outcome (HaCat [1]) | outcome (KB-3-1) | max response (NIH3T3) 1.81% | outcome (HACAT [2]) inactive [at 9.27 µM] | outcome (HEK293T) inactive [at 9.27 µM] | activity change, negative = cytotoxicity (C33A) 0.0448% [at 11.6 µM] | activity change, negative = cytotoxicity (CAOV3) 1.71% [at 11.6 µM] | activity change, negative = cytotoxicity (CASKI) -2.17% [at 11.6 µM] | activity change, negative = cytotoxicity (Es-2) 0.67% [at 11.6 µM] | activity change, negative = cytotoxicity (HeLa) 6.77% [at 11.6 µM]

COc1ccc(/C=C/C(=O)O[C@H]2[C@@H]3C=CO[C@@H](O[C@@H]4O[C@H](CO)[C@@H](O)[C@H](O)[C@H]4O)[C@@H]3[C@@]3(CO)O[C@@H]23)cc1O
inactive: outcome (CRL-7250) | outcome (HEK293) | outcome (HaCat [1]) | outcome (KB-3-1) | max response (NIH3T3) 2.14% | outcome (HACAT [2]) inactive [at 17.4 µM] | Potency (HEK293T) | Potency (C33A) | Potency (CAOV3) | Potency (CASKI) | Potency (Es-2) | Potency (HeLa)

C/C(=C\CCC(C)(O)c1ccc(C)cc1)C(=O)O (stereo unspecified)
inactive: max response (CRL-7250) -2.36% | outcome (HEK293) | outcome (HaCat [1]) | outcome (KB-3-1) | max response (NIH3T3) 0.595% | outcome (HACAT [2]) | Potency (HEK293T) | Potency (C33A) | Potency (CAOV3) | Potency (CASKI) | Potency (Es-2) | Potency (HeLa)

COc1cc(O[C@@H]2O[C@H](CO)[C@@H](O)[C@H](O)[C@H]2O)c(CCC(=O)OC[C@H]2O[C@@H](Oc3cc(OC)c(C4OC(=O)C(C)(O)C4O)cc3CCC(=O)O)[C@H](O)[C@@H](O)[C@@H]2O)cc1C1OC(=O)C(C)(O)C1O (stereo partly specified)
inactive: max response (CRL-7250) 1.01% | outcome (HEK293) | outcome (HaCat [1]) | max response (KB-3-1) 9.44% | max response (NIH3T3) -2.47% | outcome (HACAT [2]) inactive [at 9.27 µM] | outcome (HEK293T) inactive [at 9.27 µM] | activity change, negative = cytotoxicity (C33A) -6.26% [at 11.6 µM] | activity change, negative = cytotoxicity (CAOV3) -7.94% [at 11.6 µM] | activity change, negative = cytotoxicity (CASKI) -4.91% [at 11.6 µM] | activity change, negative = cytotoxicity (Es-2) 12.3% [at 11.6 µM] | activity change, negative = cytotoxicity (HeLa) 22.8% [at 11.6 µM]

C[C@@H]1O[C@@H](O[C@H]2[C@H](OC(=O)[C@]34CCC(C)(C)C[C@H]3C3=CCC5[C@@]6(C)C[C@H](O)[C@H](O[C@@H]7O[C@H](CO[C@@H]8OC[C@H](O)[C@H](O)[C@H]8O)[C@@H](O)[C@H](O)[C@H]7O)C(C)(C)C6CC[C@@]5(C)[C@]3(C)C[C@H]4O)OC[C@@H](O)[C@@H]2O)[C@H](O)[C@H](O[C@@H]2OC[C@](O)(CO)[C@H]2O)[C@H]1O[C@@H]1OC[C@H](O)[C@H](O[C@@H]2OC[C@@H](O)[C@H](O)[C@H]2O)[C@H]1O (stereo partly specified)
inactive: max response (CRL-7250) -6.86% | outcome (HEK293) | outcome (HaCat [1]) | outcome (KB-3-1) | max response (NIH3T3) -1.57% | outcome (HACAT [2]) inactive [at 9.27 µM] | outcome (HEK293T) inactive [at 9.27 µM] | activity change, negative = cytotoxicity (C33A) -0.101% [at 6.55 µM] | activity change, negative = cytotoxicity (CAOV3) 12.2% [at 6.55 µM] | activity change, negative = cytotoxicity (CASKI) 2.2% [at 6.55 µM] | activity change, negative = cytotoxicity (Es-2) -0.0559% [at 6.55 µM] | activity change, negative = cytotoxicity (HeLa) 19.1% [at 6.55 µM]

CCCCCCc1cccc(NC(=O)[C@H](N)CCP(=O)(O)O)c1
inactive: outcome (CRL-7250) | outcome (HEK293) | outcome (HaCat [1]) | outcome (KB-3-1) | max response (NIH3T3) -1.22% | outcome (HACAT [2]) inactive [at 9.27 µM] | outcome (HEK293T) inactive [at 9.27 µM] | activity change, negative = cytotoxicity (C33A) 10.1% [at 11.6 µM] | activity change, negative = cytotoxicity (CAOV3) 5.39% [at 11.6 µM] | activity change, negative = cytotoxicity (CASKI) 0.791% [at 11.6 µM] | activity change, negative = cytotoxicity (Es-2) 1.07% [at 11.6 µM] | activity change, negative = cytotoxicity (HeLa) 2.94% [at 11.6 µM]

COCCCNCC1COc2ccccc2O1 (stereo unspecified)
inactive: max response (CRL-7250) 1.45% | outcome (HEK293) | outcome (HaCat [1]) | max response (KB-3-1) 6.68% | max response (NIH3T3) 4.14% | outcome (HACAT [2]) | Potency (HEK293T) | Potency (C33A) | Potency (CAOV3) | Potency (CASKI) | Potency (Es-2) | Potency (HeLa)

NC(Cc1c[nH]c2ccccc12)C(=O)NC(CCC(=O)O)C(=O)O (stereo unspecified)
inactive: outcome (CRL-7250) | outcome (HEK293) | outcome (HaCat [1]) | max response (KB-3-1) 5.6% | max response (NIH3T3) 1.77% | outcome (HACAT [2]) | Potency (HEK293T) | Potency (C33A) | Potency (CAOV3) | Potency (CASKI) | Potency (Es-2) | Potency (HeLa)

O=C(/C=C/c1ccc(O)cc1)OCC1=CC2OC(=O)C3=CO[C@@H](O[C@@H]4O[C@H](CO)[C@@H](O)[C@H](O)[C@H]4O)[C@H]1[C@@H]32 (stereo partly specified)
inactive: max response (CRL-7250) -2.07% | outcome (HEK293) | outcome (HaCat [1]) | outcome (KB-3-1) | max response (NIH3T3) -2.28% | outcome (HACAT [2]) inactive [at 17.4 µM] | Potency (HEK293T) | Potency (C33A) | Potency (CAOV3) | Potency (CASKI) | Potency (Es-2) | Potency (HeLa)

COc1ccc([C@H]2Cc3cccc(O)c3C(=O)O2)cc1
inactive: max response (CRL-7250) -7.43% | outcome (HEK293) | outcome (HaCat [1]) | max response (KB-3-1) 9.62% | outcome (NIH3T3) | outcome (HACAT [2]) | Potency (HEK293T) | Potency (C33A) | Potency (CAOV3) | Potency (CASKI) | Potency (Es-2) | Potency (HeLa)
